Assay results published in PubChem BioAssay (EPA / NIEHS).
Where “and” joins values, the source holds several entries; their conditions need not be identical. Equal values may be shown once. More than one record can exist for a structure, and the calls need not agree. Calls of active or inactive are those of the source. Rule for the calls: active = hit-call score of the fitted dose curve at least 0.9, where 1 is the maximum; inactive = score below 0.9.

How the values were obtained:
[1] = target: Nuclear respiratory factor 1 (Homo sapiens) (UniProt Q16656); test: ATG_NRF1_CIS: Attagene CIS-FACTORIAL HepG2 Assay for human Nuclear Respiratory Factor 1 (NRF1) Orphan Gene (AID 2282987); conditions: HepG2 NRF1 cis-element reporter, Attagene multiplex; actives raise or lower the signal
Chain of Nuclear respiratory factor 1 (Homo sapiens) (Q16656 whole entry, looked up): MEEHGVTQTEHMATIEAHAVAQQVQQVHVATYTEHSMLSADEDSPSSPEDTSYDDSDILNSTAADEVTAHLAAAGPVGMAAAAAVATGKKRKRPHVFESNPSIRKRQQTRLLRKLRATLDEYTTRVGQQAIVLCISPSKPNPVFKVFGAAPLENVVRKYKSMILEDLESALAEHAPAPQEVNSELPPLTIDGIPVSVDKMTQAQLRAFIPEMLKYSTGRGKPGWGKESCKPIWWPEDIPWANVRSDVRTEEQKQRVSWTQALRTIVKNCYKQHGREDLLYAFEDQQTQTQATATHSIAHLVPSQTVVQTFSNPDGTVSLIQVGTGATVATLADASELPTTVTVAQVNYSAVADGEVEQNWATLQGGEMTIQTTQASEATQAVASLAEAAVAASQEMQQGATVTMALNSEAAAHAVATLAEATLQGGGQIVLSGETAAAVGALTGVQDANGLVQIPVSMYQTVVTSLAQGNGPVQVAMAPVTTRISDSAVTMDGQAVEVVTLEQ
Method in brief: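 Multiplexed cis-reporter assay, HepG2 cells, 24 h treatment. Total RNA → oligo(dT) RT → PCR with reporter-specific primers → 6-FAM primer extension → HpaI cut → CE. Bidirectional fit vs DMSO.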

[2] = ATG_NFI_CIS: Attagene CIS-FACTORIAL HepG2 Assay for human Nuclear Factor I (NFI) (AID 2282989); conditions: HepG2 cis-regulatory reporter, NFI response element transcription; actives raise or lower the signal
Method in brief: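 Endogenous TF activity in HepG2 cells transiently transfected with cis-element-driven multiplexed reporter units, read 24 h after dosing. Reporter mRNA quantified by RT-PCR, 6-FAM labelling, HpaI digestion and capillary electrophoresis; bidirectional fit versus DMSO.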

[3] = target: Myc proto-oncogene protein (Homo sapiens) (UniProt P01106); test: ATG_Myc_CIS: Attagene CIS-FACTORIAL HepG2 Assay for human Myelocytomatosis (Myc) Proto-Oncogene Transcription Factor (AID 2282990); conditions: HepG2, Attagene cis-reporter transcription factor activity; actives raise or lower the signal
Chain of Myc proto-oncogene protein (Homo sapiens) (P01106 whole entry, looked up, the tested form may be a part): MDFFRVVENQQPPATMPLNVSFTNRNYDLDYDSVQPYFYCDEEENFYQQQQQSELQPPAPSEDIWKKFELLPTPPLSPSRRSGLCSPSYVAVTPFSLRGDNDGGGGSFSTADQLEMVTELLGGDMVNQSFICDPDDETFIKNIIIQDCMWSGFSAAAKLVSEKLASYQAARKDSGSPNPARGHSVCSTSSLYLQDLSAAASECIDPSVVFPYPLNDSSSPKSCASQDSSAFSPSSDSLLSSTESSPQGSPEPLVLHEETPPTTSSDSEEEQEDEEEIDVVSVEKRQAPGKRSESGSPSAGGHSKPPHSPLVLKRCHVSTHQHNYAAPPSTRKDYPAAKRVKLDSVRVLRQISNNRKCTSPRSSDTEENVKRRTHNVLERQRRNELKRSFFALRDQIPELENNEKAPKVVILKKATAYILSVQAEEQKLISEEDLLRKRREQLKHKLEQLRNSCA
Method in brief: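 Fluorescence intensity of reporter-specific cDNA fragments, separated by capillary electrophoresis, gives the signal. Transfected HepG2 cells carrying cis-promoter reporter constructs are incubated with compound for 24 h; DMSO serves as baseline.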

[4] = ATG_NF_kB_CIS: Attagene CIS-FACTORIAL HepG2 Assay for human Nuclear Factor Kappa B (NF-kB) (AID 2282991); conditions: HepG2 Attagene cis-factorial NF-kB reporter mRNA; actives raise or lower the signal
Method in brief: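 Transient MRTU transfection of human HepG2 liver cells → 24 h chemical exposure → total RNA, oligo(dT) RT → PCR, 6-FAM primer extension, HpaI digest 2 h 37 C → CE fragment analysis. Bidirectional fitting, DMSO negative control.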

[5] = ATG_NRF2_ARE_CIS: Attagene CIS-FACTORIAL HepG2 Assay for human Nuclear Factor Erythroid 2 Related Factor 2 (NFR2) response to Antioxidant Response Elements (ARE) (AID 2282992); conditions: HepG2 Attagene ARE/NRF2 reporter, transcription factor activity; actives raise or lower the signal;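 for AC50: reporter mRNA level measured by RT-PCR and capillary electrophoresis fluorescence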
Method in brief: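 Endogenous transcription factor activity in human liver HepG2 cells is tracked via a cis-element-driven reporter within a multiplexed set. mRNA induction is read by RT-PCR and capillary electrophoresis after 24 h, with DMSO as baseline.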

[6] = ATG_Oct_MLP_CIS: Attagene CIS-FACTORIAL HepG2 Assay for human Octamer-Binding Transcription Factor (Oct) (AID 2282993); conditions: HepG2 Attagene cis-factorial Oct reporter, mRNA; actives raise or lower the signal
Method in brief: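 HepG2 cells transiently transfected with cis-element-driven reporter transcription units (endogenous TF activity); 24 h compound exposure. Reporter mRNA quantified by RT-PCR, 6-FAM labelling, HpaI digestion and capillary electrophoresis; bidirectional fit versus DMSO baseline.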

[7] = target: Cellular tumor antigen p53 (Homo sapiens) (UniProt P04637); test: ATG_p53_CIS: Attagene CIS-FACTORIAL HepG2 Assay for human p53 Transcription Factor (AID 2282994); conditions: HepG2 p53 cis-element reporter, Attagene mRNA; actives raise or lower the signal
Chain of Cellular tumor antigen p53 (Homo sapiens) (P04637 whole entry, looked up, the tested form may be a part): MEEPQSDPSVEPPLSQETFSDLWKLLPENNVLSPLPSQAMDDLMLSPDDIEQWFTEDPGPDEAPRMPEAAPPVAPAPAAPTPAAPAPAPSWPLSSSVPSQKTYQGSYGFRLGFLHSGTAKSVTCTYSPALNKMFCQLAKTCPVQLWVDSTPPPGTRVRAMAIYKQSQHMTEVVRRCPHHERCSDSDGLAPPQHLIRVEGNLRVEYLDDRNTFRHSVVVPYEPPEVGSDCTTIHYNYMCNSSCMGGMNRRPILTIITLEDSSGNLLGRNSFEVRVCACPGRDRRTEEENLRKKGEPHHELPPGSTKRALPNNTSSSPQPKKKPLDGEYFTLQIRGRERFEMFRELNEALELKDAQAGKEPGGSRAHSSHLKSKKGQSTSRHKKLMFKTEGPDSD
Method in brief: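 Steps: transfect HepG2 with multiplexed cis reporter constructs; dose chemicals 24 h; extract RNA, reverse-transcribe, PCR-amplify reporter sequences; FAM-label, HpaI-digest, resolve fragments by CE. Activity fitted both directions relative to DMSO.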

[8] = BSK_3C_TissueFactor: BioMAP Diversity Plus: 3C Assay for Tissue Factor Biomarker Activity (AID 2282997); conditions: BioMAP 3C HUVEC, tissue factor biomarker readout; actives raise or lower the signal
Method in brief: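 HUVEC, 3C system, 24 h post-dose; Tissue Factor by ELISA; bidirectional fit vs DMSO baseline.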

[9] = BSK_3C_uPAR: BioMAP Diversity Plus: 3C Assay for Urokinase-type plasminogen activator receptor (uPAR) Biomarker Activity (AID 2282998); conditions: BioMAP 3C HUVEC, uPAR biomarker ELISA; actives raise or lower the signal
Method in brief: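 Primary human umbilical vein endothelial cells, 3C system; surface uPAR measured by ELISA 24 h after dosing. Cytotoxicity via SRB total protein in parallel cultures; bidirectional fit against DMSO.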

[10] = BSK_3C_VCAM1: BioMAP Diversity Plus: 3C Assay for Vascular cell adhesion molecule 1 (VCAM1) Biomarker Activity (AID 2282999); conditions: BioMAP 3C HUVEC, VCAM1 ELISA, cytokine-stimulated; actives raise or lower the signal
Method in brief: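 HUVEC primary cells, 24 h compound exposure; VCAM-1 by ELISA; gain/loss of signal fitted bidirectionally vs DMSO baseline.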

Row | Structure (SMILES) | AC50 [1] | outcome [2] | outcome [3] | AC50 [4] | outcome [5] | outcome [6] | outcome [7] | outcome [8] | AC50 [9] | AC50 [10] | outcome [1] | outcome [4] | outcome [9] | outcome [10] | AC50 [3] | AC50 [5] | AC50 [6] | AC50 [8] | AC50 [2] | AC50 [7]
1 | CCc1nn(C2CCCCC2)c2cc(C3(C#N)CCC(C(=O)O)CC3)ccc12 (centres undefined) | 100 µM (active) | inactive | inactive | 24.9 µM (active) | inactive | inactive | inactive | inactive | 7.5 µM (active) | 4 µM (active) | – | – | – | – | – | – | – | – | – | –
2 | CCCCCCCCOC(=O)CCCCCCCCC(=O)OCCCCCCCC | – | inactive | inactive | – | inactive | inactive | inactive | inactive | – | – | inactive | inactive | inactive | inactive | – | – | – | – | – | –
3 | COCC(C)O (centres undefined) | – | inactive | inactive | – | inactive | inactive | inactive | inactive | – | – | inactive | inactive | inactive | inactive | – | – | – | – | – | –
4 | CCC(=C(c1ccc(O)cc1)c1ccc(OCCN(C)C)cc1)c1ccccc1 | – | inactive | inactive | – | inactive | inactive | – | – | 7.66 µM (active) | 11.9 µM (active) | inactive | inactive | – | – | 13.1 µM (active) | 5.93 µM (active) and 1.95 µM (active) and 1.77 µM (active) | 7.1 µM (active) and 11.1 µM (active) | 11 µM (active) | – | –
5 | CCC(C)(C)C1CCC(O)CC1 (centres undefined) | – | inactive | inactive | – | inactive | inactive | inactive | inactive | – | – | inactive | inactive | inactive | inactive | – | – | – | – | – | –
6 | O=c1c(-c2ccc(O)cc2)coc2cc(O)ccc12 | – | inactive | inactive | – | inactive | inactive | inactive | – | – | – | inactive | inactive | inactive | inactive | – | – | 100 µM (active) | 15.7 µM (active) | – | –
7 | Nc1cccc2c(N)cccc12 | – | inactive | inactive | – | – | inactive | inactive | inactive | – | – | inactive | inactive | inactive | inactive | – | 46.6 µM (active) | – | – | – | –
8 | OCCC(F)(F)C(F)(F)C(F)(F)C(F)(F)C(F)(F)C(F)(F)C(F)(F)C(F)(F)F | 242 µM (active) | – | inactive | 24.4 µM (active) | – | – | inactive | inactive | 19.5 µM (active) and 16.5 µM (active) | 30 µM (active) and 21.8 µM (active) | inactive | inactive | inactive | inactive | 150 µM (active) | 24.6 µM (active) and 37.3 µM (active) | 46.6 µM (active) and 113 µM (active) | 43.1 µM (active) and 10.6 µM (active) | 46 µM (active) and 150 µM (active) | 150 µM (active)
9 | CCCCCCCCCCCCCCCS(=O)(=O)Oc1ccccc1 | – | inactive | inactive | – | inactive | inactive | inactive | inactive | – | – | inactive | inactive | inactive | inactive | – | – | – | – | – | –
10 | C#C[C@]1(O)CC[C@H]2[C@@H]3CCC4=CC(=O)CC[C@@H]4[C@H]3CC[C@@]21C | – | inactive | inactive | – | inactive | inactive | inactive | – | 5.42 µM (active) | – | inactive | inactive | – | inactive | – | 100 µM (active) and 79.6 µM (active) | – | 15.3 µM (active) | – | –
11 | C[C@@H]1C[C@H]2[C@@H]3CCC4=CC(=O)C=C[C@]4(C)[C@@]3(F)[C@@H](O)C[C@]2(C)[C@@]1(O)C(=O)COP(=O)(O)O | – | inactive | inactive | – | inactive | inactive | inactive | inactive | – | – | inactive | inactive | inactive | inactive | – | – | – | – | – | –
12 | CC#C[C@]1(O)CC[C@H]2[C@@H]3CCC4=CC(=O)CCC4=C3[C@@H](c3ccc(N(C)C)cc3)C[C@@]21C | 170 µM (active) | inactive | inactive | 67.9 µM (active) | – | – | – | inactive | 31.2 µM (active) | 32.2 µM (active) | inactive | inactive | – | – | 160 µM (active) and 100 µM (active) | 28.1 µM (active) [middle of 4 runs] | – | – | 153 µM (active) and 64.1 µM (active) and 34.2 µM (active) | –
13 | COc1cc(CCC(=O)CC(=O)CCc2ccc(O)c(OC)c2)ccc1O | – | inactive | inactive | – | – | – | – | – | – | – | inactive | inactive | – | – | – | 24.8 µM (active) | 68.8 µM (active) | – | – | 100 µM (active)
14 | NCC(F)(F)C(F)(F)C(F)(F)C(F)(F)C(F)(F)C(F)(F)C(F)(F)F | – | inactive | inactive | – | inactive | inactive | inactive | inactive | – | – | inactive | inactive | inactive | inactive | – | – | – | – | – | –
15 | CC(O)C(=O)O (centres undefined) | – | inactive | inactive | – | inactive | inactive | inactive | – | – | – | inactive | inactive | – | – | – | – | – | – | – | –
16 | O=C(/C=C/c1ccc(O)cc1)CC(=O)/C=C/c1ccc(O)cc1 | – | inactive | inactive | – | – | inactive | inactive | – | – | – | inactive | inactive | – | – | – | 2.65 µM (active) | – | – | – | –
17 | OCCC(F)(F)C(F)(F)C(F)(F)C(F)(F)C(F)(F)C(F)(F)F | – | inactive | inactive | – | inactive | inactive | inactive | inactive | 43.6 µM (active) and 47.3 µM (active) | 51.7 µM (active) | inactive | – | inactive | inactive | – | 50.3 µM (active) | 136 µM (active) | 46.3 µM (active) and 30 µM (active) | 153 µM (active) | –
